A selection: hits, their analogues and other compounds. The true share with any hit is near 7.5%.
ELG1 genotox: induces genotoxicity in HEK293T cells with luciferase-tagged ELG1; 1.3% of 330,000 active; HEK293T ELG1-luciferase reporter, luminescence, 16 h; Potency, µM (top dose mostly 46 µM), for inactives: at the top dose activity change, positive = activation, usual class: activators; AID 504466; further: % of control where 0% means no effect; nearly all actives have a fitted effect of over 60% in size
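Genotoxicity was scored as increased ELG1-luciferase reporter signal, measured by ONE-Glo luminescence (30 min, room temperature). Compound or vehicle exposure of the HEK293T reporter cells lasted 16 hr at 37°C.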
NPC1 prom act: NPC1 promoter activation; Potency, µM (top dose mostly 9.22 µM), for the others: top-dose activation, usual class: activators; Huh7 NPC1 promoter luciferase reporter, 24 h; AID 485313; 2.4% of 320,000 active; further: % of control where 0% means no effect; nearly all actives have a fitted effect of over 60% in size
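Luciferase expression driven by the NPC1 promoter was measured in stably transfected Huh7 cells after a 24 h compound incubation, using a luciferase reagent and a luminescence read.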
Rab9 promoter act: activates the Rab9 promoter; Huh7 Rab9 promoter-luciferase reporter, luminescence, 24 h; Potency, µM (titrated, usually from 9.22 µM), for inactives: at the top dose activation, negative = inhibition, actives largely listed as activators; 2.8% of 320,000 active; AID 485297; further: % of control where 0% means no effect; nearly all actives have a fitted effect of over 60% in size
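Huh7 reporter line, Rab9 promoter upstream of luciferase. Compound exposure 24 h at 37 °C in reduced-serum medium with 10% FBS. Read-out: luminescence.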
FLuc modulator: firefly luciferase modulation, counter-screen for miR-21 project. AID 588342. purified FLuc, Km substrates, luminescence inhibition. 6.9% of 360,000 active. Potency, µM (top dose mostly 57.5 µM), without a hit: at the top dose activity change, negative = inhibition, actives largely listed as inhibitors. P08659;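 further: plate controls were vehicle for no effect and reference inhibitor for full effect; nearly all actives have a fitted effect of over 55% in size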
Target sequence (P08659 whole entry, looked up): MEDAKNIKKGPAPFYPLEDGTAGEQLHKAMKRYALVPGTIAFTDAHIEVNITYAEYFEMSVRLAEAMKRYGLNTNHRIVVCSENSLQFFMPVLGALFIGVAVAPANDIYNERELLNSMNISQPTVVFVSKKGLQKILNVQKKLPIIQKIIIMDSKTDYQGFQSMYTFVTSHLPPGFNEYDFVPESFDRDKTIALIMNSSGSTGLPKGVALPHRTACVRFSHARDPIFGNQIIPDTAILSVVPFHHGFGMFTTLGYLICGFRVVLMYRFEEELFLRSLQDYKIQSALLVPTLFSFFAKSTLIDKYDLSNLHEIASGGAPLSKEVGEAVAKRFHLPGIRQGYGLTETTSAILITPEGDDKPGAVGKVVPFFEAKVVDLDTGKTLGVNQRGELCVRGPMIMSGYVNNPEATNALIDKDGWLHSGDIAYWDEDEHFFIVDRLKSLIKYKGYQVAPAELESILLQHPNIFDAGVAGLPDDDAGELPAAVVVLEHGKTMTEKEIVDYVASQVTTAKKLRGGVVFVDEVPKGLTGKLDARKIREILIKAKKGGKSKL
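Purified P. pyralis luciferase, 10 nM final, with Km-level 10 uM D-luciferin and 10 uM ATP in 50 mM Tris acetate pH 7.5, 10 mM Mg acetate, 0.01% Tween-20, 0.05% BSA; 6-point qHTS titration about 60 µM downward; luminescence read.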
SMN2 splice enh: enhancers of SMN2 splice variant expression; HEK293 SMN2-luciferase splicing reporter, luminescence, 30-36 h; Potency, µM (titrated, usually from 46.1 µM), for inactives: at the top dose activity change, positive = activation, usual class: activators; 2.8% of 210,000 active; further: % of control where 0% means no effect; nearly all actives have a fitted effect of over 55% in size
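HEK293 cells carry an SMN2 minigene-luciferase reporter in which exon 7 inclusion puts luciferase in frame. Cells were seeded at 2000 cells/well, attached for 10-12 hours, then exposed to compounds for 30-36 hours at 37C before ONE-Glo luminescence.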
An asterisk follows results filed as active. The call rests on the fitted dose curve; in most records, active means well fitted curve in the direction sought with a large enough effect; inconclusive means small, poorly fitted or top-dose-only effect, or another doubt; inactive means no such curve, though single readings can be large; an effect the other way counts as inactive or inconclusive. Potency means the concentration at half of the fitted maximal effect.

What do the screens show for `CC(C)(C)C(=O)c1cnc(Nc2ccccc2Cl)s1`?
FLuc modulator: 2.4µM*; SMN2 splice enh: 13µM*

Results for CCC(=O)Nc1nc(C)c(-c2csc(Nc3ccccn3)n2)s1 ?
ELG1 genotox: 2%; NPC1 prom act: inconclusive; Rab9 promoter act: inconclusive; FLuc modulator: 17µM*; SMN2 splice enh: 15%

What do the screens show for `O=C(Nc1nc2c(F)cc(F)cc2s1)c1ccc2c(c1)OCCO2`?
NPC1 prom act: 0.79µM*; Rab9 promoter act: 0.32µM*; FLuc modulator: 0.6µM*

How did Cc1ccc(S(=O)(=O)N(C)C)cc1NC(=O)COC(=O)c1c(-c2ccccc2)noc1C do in these assays?
ELG1 genotox: -8%; NPC1 prom act: -2%; Rab9 promoter act: 0%; FLuc modulator: 3%

Results for CCN(CC)c1ccc(C=C2C(=O)OC3(CCCCC3)OC2=O)cc1 ?
ELG1 genotox: 0%; NPC1 prom act: -5%; Rab9 promoter act: 10%; FLuc modulator: inconclusive; SMN2 splice enh: -6%

Results for Cc1cnc(C(=O)OCC(=O)Nc2cc(S(=O)(=O)N3CCOCC3)ccc2Cl)cn1 ?
ELG1 genotox: -2%

What do the screens show for `COc1ccccc1-c1cc(C(=O)NC2CCCC2)no1`?
ELG1 genotox: inconclusive; NPC1 prom act: inconclusive; Rab9 promoter act: inconclusive; FLuc modulator: 19µM*

Results for O=C(CSc1nc(-c2ccccc2)c2ccccc2n1)Nc1ccc(F)cc1 ?
FLuc modulator: -2%; SMN2 splice enh: 14%

What do the screens show for `CCC(=O)Nc1ccccc1C(=O)C(=O)Nc1ccccc1`?
ELG1 genotox: 8%; NPC1 prom act: inconclusive; Rab9 promoter act: 2.5µM*; FLuc modulator: 2%; SMN2 splice enh: inconclusive

How did Cc1ccc(C)c(N2CCN(C(=O)CN3C(=O)COc4ccc(S(=O)(=O)N5CCCC5)cc43)CC2)c1 do in these assays?
FLuc modulator: 0%; SMN2 splice enh: -10%

Results for Cc1ccc(C(=O)c2ccccc2C(=O)OCC(=O)Nc2ccc(SC(F)F)cc2)cc1 ?
ELG1 genotox: -9%; NPC1 prom act: 0%; Rab9 promoter act: -1%; FLuc modulator: -19%; SMN2 splice enh: -33%

How did CC(C)c1nn2c(=O)cc(COC(=O)CNC(=O)c3ccccc3)nc2s1 do in these assays?
FLuc modulator: -6%

What do the screens show for `NNC(=O)c1cc2c(ccc3ccccc32)o1`?
ELG1 genotox: 0%; NPC1 prom act: -2%; Rab9 promoter act: -2%; FLuc modulator: -18%; SMN2 splice enh: -3%

Results for CCc1ccc(N2CCn3c2nc2c3c(=O)n(Cc3c(F)cccc3Cl)c(=O)n2C)cc1 ?
FLuc modulator: -1%

Results for O=C(Cn1cc(SCc2ccccc2F)c2ccccc21)N1CCCC1 ?
FLuc modulator: 17µM*

Results for CCCc1cc(C(=O)Nc2cccc([N+](=O)[O-])c2)cs1 ?
ELG1 genotox: 14%; NPC1 prom act: inconclusive; Rab9 promoter act: inconclusive; FLuc modulator: 11µM*

What do the screens show for `CCOC(=O)CSc1ccc(-c2nc3cc(C)c(C)cc3[nH]2)cn1`?
ELG1 genotox: inconclusive; NPC1 prom act: inconclusive; Rab9 promoter act: inconclusive; FLuc modulator: 1.1µM*; SMN2 splice enh: 9%

Results for COC(=O)Nc1nnc(-c2ccc(OC)cc2)s1 ?
ELG1 genotox: 16µM*; NPC1 prom act: 2.5µM*; Rab9 promoter act: 2.8µM*; FLuc modulator: 8.5µM*

What do the screens show for `Cc1cccc(-c2noc(-c3ccoc3C)n2)c1`?
ELG1 genotox: inconclusive; NPC1 prom act: 0.35µM*; Rab9 promoter act: 0.71µM*; FLuc modulator: 4.8µM*; SMN2 splice enh: inconclusive

Results for O=C(NC12CC3CC(CC(C3)C1)C2)c1ccc([N+](=O)[O-])cc1 ?
ELG1 genotox: -6%; NPC1 prom act: -2%; Rab9 promoter act: -1%; FLuc modulator: -1%

How did O=C(N/C(=C/c1ccccc1)C(=O)N1CCCCCC1)c1ccccc1 do in these assays?
ELG1 genotox: -4%; NPC1 prom act: -1%; Rab9 promoter act: 2%; FLuc modulator: -2%; SMN2 splice enh: -25%

What do the screens show for `COc1ccc(C(=O)COc2ccc(F)cc2)c(O)c1`?
ELG1 genotox: inconclusive; NPC1 prom act: 3.2µM*; Rab9 promoter act: inconclusive; FLuc modulator: 13µM*

Results for O=C(c1cccc(C(=O)N2CCN(c3ccccc3F)CC2)c1)N1CCN(c2ccccc2F)CC1 ?
ELG1 genotox: -19%; NPC1 prom act: -1%; Rab9 promoter act: -3%; FLuc modulator: 6%; SMN2 splice enh: -49%

What do the screens show for `CN(C)c1ccc(/C=N/Nc2nncc3ccccc23)cc1`?
ELG1 genotox: 0.73µM*; NPC1 prom act: 0.32µM*; Rab9 promoter act: 0.32µM*; FLuc modulator: 0.43µM*

What do the screens show for `COc1ccc(NC(=O)C(C)n2nnc3sc(-c4ccccc4)cc3c2=O)cc1Cl` (stereo unspecified)?
FLuc modulator: 6µM*; SMN2 splice enh: -1%

What do the screens show for `Oc1ccc(/C=N/Nc2ccc(C(F)(F)F)cn2)cc1`?
ELG1 genotox: inconclusive; NPC1 prom act: inconclusive; Rab9 promoter act: 3.5µM*; FLuc modulator: 17µM*; SMN2 splice enh: 16µM*

Results for O=[N+]([O-])c1ccc(/C=C/c2ccc3cccc([N+](=O)[O-])c3n2)cc1 ?
ELG1 genotox: 4%; NPC1 prom act: 0%; Rab9 promoter act: 10%; FLuc modulator: -3%; SMN2 splice enh: -41%

Results for COc1ccc(Cl)cc1NC(=S)Nc1cccnc1 ?
ELG1 genotox: -1%; NPC1 prom act: 1%; Rab9 promoter act: -3%; FLuc modulator: -2%; SMN2 splice enh: -1%

What do the screens show for `COc1cccc(/C=C/C(=O)OCC(=O)Nc2cccc(S(=O)(=O)N(C)C)c2)c1`?
ELG1 genotox: 22%; NPC1 prom act: 0%; Rab9 promoter act: -7%; FLuc modulator: 11µM*; SMN2 splice enh: -21%

Results for Cc1ccc(-c2cc(C(=O)N/N=C/c3c(C)nn(-c4ccccc4)c3C)n[nH]2)s1 ?
ELG1 genotox: -5%; NPC1 prom act: -12%; Rab9 promoter act: -15%; FLuc modulator: 11µM*; SMN2 splice enh: -71%

How did CC(=O)[C@@]1(O)C(C)CC2C3C=C(C)C4=Cc5c(cnn5-c5ccccc5)C[C@]4(C)C3C(O)C[C@@]21C (stereo partly specified) do in these assays?
ELG1 genotox: -1%; NPC1 prom act: 2%; Rab9 promoter act: -6%; FLuc modulator: -2%

How did C=C(C)COc1ccc2c(C)c(CC(=O)OC)c(=O)oc2c1C do in these assays?
ELG1 genotox: 9.2µM*; NPC1 prom act: inconclusive; Rab9 promoter act: inconclusive; FLuc modulator: 9.5µM*; SMN2 splice enh: -36%

How did O=C(NCc1ccc(F)cc1)c1ccccc1OCc1ccccc1 do in these assays?
ELG1 genotox: -2%; NPC1 prom act: 0%; Rab9 promoter act: 2%; FLuc modulator: 1%; SMN2 splice enh: -22%

Screens (PubChem)
